MLL CXXC-DNA inh – MLL CXXC-DNA interaction inhibition | Potency, µM (series often up to 115 µM), inactives show top-dose activity change, negative = inhibition, most hits filed as inhibitors | MLL-CXXC / FITC-HOXA9 DNA fluorescence polarization | 290,000 compounds, 0.037% hits | AID 2662 | Q03164; active means well fitted inhibition curve with a large enough effect in the polarisation, with a control signal flat, not every such curve was filed as active; inconclusive means small, poorly fitted or top-dose-only effect, or effect the other way, or a change in a side signal; inactive means no such curve, though single readings can be large or run the other way; the % refers to the polarisation; further: potency means the concentration at half of the fitted maximal effect
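Steps: dispense CXXC domain solution (7 uM) → pin compounds or unlabeled HOX-A9 DNA control → 5 min ambient → add FLSN-HOX-A9 solution (50 nM) → spin → 30 min ambient → fluorescence polarization. Tris pH 7.5/NaCl/DTT/BSA buffer.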
TR SRC2 fluor cs – alters Texas Red total fluorescence, flagging assay interference. TRb/SRC2 Texas Red total fluorescence interference. Potency, µM (top dose mostly 106 µM), inactives show at the top dose fluorescence change, negative = quenching. 280,000 compounds, 0.29% hits. AID 1479; active means well fitted curve in either direction with a large enough effect; inconclusive means small, poorly fitted or top-dose-only effect; further: potency means the concentration at half of the fitted maximal effect; on the % scale 0 is the no-effect control and ±100 the full control effect
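Human TRb ligand-binding domain at 0.6 uM with 20 nM Texas Red SRC2 peptide in Tris buffer containing 1 uM T3 and 5% DMSO, incubated with compound 5 h at ambient temperature. Total fluorescence (555/632 nm) calculated as parallel + 2 × perpendicular.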
TRb-SRC2 inh – TRbeta-SRC2 interaction inhibition. P10828. TRbeta-SRC2 peptide binding, fluorescence polarization; receptor liganded with 1 µM T3. Potency, µM (series often up to 106 µM), for the others: at the highest dose activity change, negative = inhibition, most hits filed as inhibitors. 280,000 compounds, 0.065% hits. AID 1469; active means well fitted inhibition curve with a large enough effect; inconclusive means small, poorly fitted or top-dose-only effect, or effect the other way;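 further: potency means the concentration at half of the fitted maximal effect; plate controls were bound peptide for no effect and peptide without receptor for full effect; nearly all actives have a fitted effect of over 50% in size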
Target sequence (P10828 whole entry, looked up): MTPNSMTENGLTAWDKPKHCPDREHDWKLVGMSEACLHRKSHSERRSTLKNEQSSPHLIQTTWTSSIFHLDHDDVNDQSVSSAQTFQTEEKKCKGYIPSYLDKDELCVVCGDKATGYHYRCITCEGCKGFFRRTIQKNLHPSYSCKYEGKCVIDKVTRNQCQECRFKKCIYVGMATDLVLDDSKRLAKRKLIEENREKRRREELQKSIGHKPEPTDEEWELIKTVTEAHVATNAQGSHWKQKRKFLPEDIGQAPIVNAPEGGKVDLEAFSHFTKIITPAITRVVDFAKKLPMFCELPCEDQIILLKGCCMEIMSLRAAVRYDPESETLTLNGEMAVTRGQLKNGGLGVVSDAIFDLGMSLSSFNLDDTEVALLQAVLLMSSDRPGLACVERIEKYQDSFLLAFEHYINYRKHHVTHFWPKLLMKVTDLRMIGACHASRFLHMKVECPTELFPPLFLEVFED
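Compounds were added to 0.6 uM TRb ligand-binding domain and 20 nM Texas Red-labeled SRC2 peptide in Tris buffer containing 1 uM T3, incubated 5 hr at ambient temperature, then read by fluorescence polarization.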
Menin-MLL TR inh – inhibitors of human menin-MLL interaction, mutant MLL peptide. Menin + Texas Red MLL mutant peptide, fluorescence polarization. 270,000 compounds, 0.23% hits. Potency, µM (titrated, usually from 61.6 µM), for the others: at the top dose FP activity change, negative = inhibition, usual class: inhibitors. O00255; active means well fitted inhibition curve with a large enough effect in the polarisation, with a control signal flat, not every such curve was filed as active; inconclusive means small, poorly fitted or top-dose-only effect, or effect the other way, or a change in a side signal; inactive means no such curve, though single readings can be large or run the other way; the % refers to the polarisation; further: potency means the concentration at half of the fitted maximal effect; % of control where 0% means no effect
Menin MLL FP FL – displaces fluorescein MLL peptide from human menin; Fluorescence polarization, fluorescein-MLL peptide displacement from menin; FP activity change, % at 61.4 µM; 290,000 tested, under 10 active; active means well fitted curve in the direction sought with a large enough effect in the polarisation, not every such curve was filed as active; inconclusive means small, poorly fitted or top-dose-only effect, or effect the other way, or a change in a side signal; inactive means no such curve, though single readings can be large or run the other way; the % refers to the polarisation; further: % of control where 0% means no effect
GoLoco inh red – RGS12 GoLoco-Gai1 interaction inhibition; P63096; Gai1:RGS12 GoLoco peptide FP, rhodamine, 10 min; Potency, µM (highest dose often 61.6 µM), without a hit: at the highest dose activity, negative = inhibition, most hits filed as inhibitors; 230,000 compounds, 0.44% hits; active means well fitted inhibition curve with a large enough effect, not every such curve was filed as active; inactive means no such curve, though single readings can be large or run the other way; further: potency means the concentration at half of the fitted maximal effect; on the % scale 0 is the no-effect control and ±100 the full control effect; nearly all actives have a fitted effect of over 30% in size
* = called active by the depositor; u = inconclusive; x = not tested or not shown; ! = not active in a repeat; [ ] = dose if it differs, or a comment. In the library only some 0.5% were active in any assay of this set; here they are far more common.

SMILES	MLL CXXC-DNA inh	TR SRC2 fluor cs	TRb-SRC2 inh	Menin-MLL TR inh	Menin MLL FP FL	GoLoco inh red
CCCC(=O)Nc1nnc(SCC(=O)Nc2nc(C)cs2)s1	14%	x	x	x	x	x
CC(C)OB(OC(C)C)OC(C)C	x	-4%[201 µM]	3%[201 µM]	x	x	x
Cc1ccccc1Oc1ncnc2oc(-c3ccccc3)cc12	20%	1%	-6%	20%	4	69%
COc1ccc(-n2c(=O)c3ccccc3n(Cc3ccccc3C)c2=O)c(OC)c1	x	-2%	-2%	x	x	x
O=C(N/N=C/c1cccc(F)c1)c1cc(-c2ccco2)nc2ccccc12	-3%	32µM*[quencher]	27%	u	4	18%
Cc1cc(C)n2c(Nc3ccc(Cl)cc3)c(-c3ccsc3)nc2n1	x	1122µM*[quencher]	1%	x	x	x
CCCN(CCC)c1c([N+](=O)[O-])cc(C(F)(F)F)c(N)c1[N+](=O)[O-]	x	-2%[201 µM]	-2%[201 µM]	x	x	x
CC(=O)c1ccc(NC(=O)CSc2nc(N)c3cc4c(nc3n2)CCCC4)cc1	4%	89µM*[quencher]	-22%	7%	12	56%
C#Cc1ccc2c(c1)C(=O)N(C)Cc1c(C(=O)OCCCOC(=O)c3ncn4c3CN(C)C(=O)c3cc(C#C)ccc3-4)ncn1-2	x	-11%	2%	1%	-4	x
Brc1ccc(Br)c(Br)c1	x	-4%[201 µM]	4%[201 µM]	x	x	x
CN=c1nc(-c2ccccc2)n(-c2ccccc2)s1	5%	2%	3%	-16%	7	5µM*
CCCCCCCCCc1ccccc1	x	-2%[201 µM]	7%[201 µM]	x	x	x
COc1ccccc1NC(=O)c1sc2nc(-c3cc4ccccc4oc3=O)[nH]c(=O)c2c1C	x	9%	-10%	x	x	x
CCOC(=O)c1cc(CC)sc1NC(=O)COc1ccccc1C	x	1.6µM*[quencher]	u	x	x	x
CC(C)=CCn1cnc2c1c(=O)n(C)c(=O)n2C	x	0%	2%	-12%	0	1%
CCCn1c(/C=C/c2ccco2)nc2ccccc21	-4%	3.5µM*[quencher]	-19%[53 µM]	-24%	u	156%
O=C(CSc1nc2nccnc2c(=O)n1CCc1c[nH]c2ccccc12)Nc1ccc(F)cc1	x	-9%	-1%	x	x	x
COc1ccc(/C=N/N=C2/CC(C)(C)Cc3n[nH]c(=O)cc32)cc1	u	3%	u	-26%	u	28µM*
CC(C)(O)[C@@H]1CCC[N+]2(C)CCCC[C@H]12 (stereo partly drawn)	x	-1%	0%	-3%	1	-6%
Fc1cc(Br)ccc1Nc1c2c(nc3nc(-c4cccs4)nn13)CCCC2	x	2%	4%	x	x	x
N#Cc1sc2nc(-c3cccs3)cc(-c3ccccc3)c2c1N	17%	-4%	-11%	13µM*	u	29%
N#CC1(C#N)COC23CCCCC2C1(C#N)C(=N)O3 (stereo not drawn)	-20%	7%	-12%	28µM*	u	0.89µM*
CC(NC(=O)c1c(O)nc2ccccn2c1=O)c1ccccc1 (stereo not drawn)	x	18µM*[quencher]	-7%	x	x	x
Oc1ccc(/C=N/N=C/c2ccc(O)c(O)c2)cc1O	-5%	x	x	9%	2	x
CCCSc1ncc(Cl)c(C(=O)N(Cc2ccc(N(C)C)cc2)C2CCS(=O)(=O)C2)n1 (stereo not drawn)	x	4.5µM*[quencher]	-13%[53 µM]	x	x	x
SMILES	MLL CXXC-DNA inh	TR SRC2 fluor cs	TRb-SRC2 inh	Menin-MLL TR inh	Menin MLL FP FL	GoLoco inh red
NC(Cc1ccc(O)c(O)c1)C(=O)O (stereo not drawn)	x	-18%	1%	u	13	-14%
CCOC(=O)c1cccc(NC(=O)N2CC(CC)Sc3ccccc32)c1 (stereo not drawn)	x	3%	-1%	x	x	x
CS(=O)(=O)c1cc([N+](=O)[O-])c(Sc2nc3ccccc3[nH]2)c([N+](=O)[O-])c1	-1%	-2%	7%	x	4	7.9µM*
Cc1ccc(C)c(NC(=O)C(=O)NCCc2csc3nc(-c4ccccc4C)nn23)c1	x	22µM*[quencher]	-15%	x	x	x
COc1ccc(CC(C)NS(=O)(=O)c2ccc3c(c2)CCN3S(C)(=O)=O)cc1OC (stereo not drawn)	16%	7.1µM*[quencher]	-5%	x	x	x
COc1ccc(C2=Nn3c(nnc3-c3ccc(OC)c(OC)c3)SC2)cc1OC	x	-2%	3%	-9%	3	x
CCc1cccc(NC(=O)Cn2c3[n+](c4ccc(C(F)(F)F)cc42)CCCCC3)c1	11%	-2%	3%	-6%	5	14µM*
CCN(CC)C1=CC2=CC(=C(C#N)C#N)CCC2CC1 (stereo not drawn)	u	3%	3%	u	u	25%
Cc1cc2ccccc2n1CCNC(=O)c1ccc(Br)cc1	x	-2%	-1%	x	x	x
Cc1ccc(N=Cc2ccc(N(C)C)cc2)cc1	-16%	2%	-14%	5%	0	15%
Cc1cc(=S)nc(-c2ccccn2)[nH]1	-12%	-1%	4%	x	4	-4%
CCN(Cc1cccc(S(=O)(=O)O)c1)c1ccc(C(=C2C=CC(=[N+](CC)Cc3cccc(S(=O)(=O)[O-])c3)C=C2)c2ccccc2)cc1	x	89µM*[quencher]	u	x	x	x
Cc1cc(O)c(-c2cc(O)c(C)cc2O)cc1O	11%	-3%	2%	x	2	0.32µM*!
COc1ccc([C@]23Cc4cc(OC)c(OC)cc4C(O2)C2=C(CCCC2=O)O3)cc1	0%[23 µM]	x	x	13%[11.7 µM]	14[11.7 µM]	x

Screens from PubChem.
